Potency data for 40 molecules are collected here from PubChem BioAssay (NCATS).

Each structure is given as a SMILES string. Active and inactive are the calls of the source. A call without a number means that no potency is given here. Calls come from the whole dose curve; as a rule, active = well fitted inhibition curve with a large enough effect; inconclusive = small, poorly fitted or top-dose-only effect; inactive = flat fitted curve, though single readings scatter.
Potency is the fitted concentration of half-maximal effect.

For the test, the target named is DNA polymerase III PolC-type (Bacillus subtilis (strain 168)) (UniProt P13267). Kind of test: qHTS Validation Assay for the Inhibitors of DNA Replication in Gram-Positive Bacteria (AID 485295). As to conditions: Gram-positive bacterial DNA replication assay; series mostly up to 57.1 µM. On the procedure: B Subtilis DNA polymerase III holoenzyme complex was assayed for DNA production by fluorescent detection of the double-stranded DNA product with PicoGreen dye. The holoenzyme complex was reconstituted from the following purified protein components: DNA Polymerase III, beta subunit processivity factor, SSB single-stranded DNA binding protein, and Primase. Single-stranded, circular M13Gori was used as a substrate with dNTPs and NTPs also supplied to the substrate reagent. Compounds from the NCGC collection were incubated with the holoenzyme mixture for […] at room temperature to allow binding to occur, and then the reaction was started by the addition of substrate. After 30 min incubation at room temperature, PicoGreen solution containing EDTA was added to stop the reaction and to visualize the double-stranded DNA produced. Reaction progress was measured in a ViewLux CCD imager in fluorescence intensity mode by using 480 nm excitation and 540 nm emission filter set.
Chain of DNA polymerase III PolC-type (Bacillus subtilis (strain 168)) (P13267 whole entry, looked up): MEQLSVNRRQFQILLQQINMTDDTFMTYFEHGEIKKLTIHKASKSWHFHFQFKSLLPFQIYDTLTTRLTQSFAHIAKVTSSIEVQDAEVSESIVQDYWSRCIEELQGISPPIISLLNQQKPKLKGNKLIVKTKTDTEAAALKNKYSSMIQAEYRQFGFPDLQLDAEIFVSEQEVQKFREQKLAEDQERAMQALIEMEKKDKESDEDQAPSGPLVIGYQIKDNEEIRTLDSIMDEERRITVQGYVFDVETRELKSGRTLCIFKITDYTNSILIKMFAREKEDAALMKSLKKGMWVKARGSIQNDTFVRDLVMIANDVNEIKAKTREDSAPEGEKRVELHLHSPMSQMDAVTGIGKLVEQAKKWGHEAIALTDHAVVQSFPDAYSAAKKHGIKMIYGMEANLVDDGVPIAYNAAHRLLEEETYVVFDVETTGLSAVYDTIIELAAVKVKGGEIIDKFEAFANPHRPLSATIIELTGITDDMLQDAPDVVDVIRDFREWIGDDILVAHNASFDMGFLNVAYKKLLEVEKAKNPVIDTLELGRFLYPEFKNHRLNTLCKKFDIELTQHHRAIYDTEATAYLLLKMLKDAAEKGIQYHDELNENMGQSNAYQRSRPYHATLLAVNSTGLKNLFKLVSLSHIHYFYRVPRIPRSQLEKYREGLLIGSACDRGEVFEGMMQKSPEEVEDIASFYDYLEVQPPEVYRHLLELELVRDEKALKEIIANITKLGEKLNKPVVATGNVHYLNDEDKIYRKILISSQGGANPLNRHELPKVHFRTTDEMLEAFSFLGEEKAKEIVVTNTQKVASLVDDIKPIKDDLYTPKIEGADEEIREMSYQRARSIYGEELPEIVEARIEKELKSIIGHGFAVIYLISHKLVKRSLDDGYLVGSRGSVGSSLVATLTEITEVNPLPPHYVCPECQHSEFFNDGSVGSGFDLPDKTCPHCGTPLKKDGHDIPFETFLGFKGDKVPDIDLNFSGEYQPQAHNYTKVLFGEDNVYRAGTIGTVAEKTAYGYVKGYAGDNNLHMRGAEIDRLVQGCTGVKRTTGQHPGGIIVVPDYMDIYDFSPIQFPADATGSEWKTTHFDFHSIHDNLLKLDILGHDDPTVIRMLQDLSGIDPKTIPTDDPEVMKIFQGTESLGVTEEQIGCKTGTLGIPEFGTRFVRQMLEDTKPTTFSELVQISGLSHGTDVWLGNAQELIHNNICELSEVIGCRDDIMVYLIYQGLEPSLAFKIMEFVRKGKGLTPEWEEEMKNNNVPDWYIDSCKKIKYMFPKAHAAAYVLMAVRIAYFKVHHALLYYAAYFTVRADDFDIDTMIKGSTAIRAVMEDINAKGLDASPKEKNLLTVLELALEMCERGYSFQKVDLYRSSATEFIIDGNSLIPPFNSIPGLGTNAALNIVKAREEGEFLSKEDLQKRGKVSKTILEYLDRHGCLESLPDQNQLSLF
1. Thaw screening compounds.
2. Label assay plates. Prepare pipette tips, reagent reservoirs, buffers and controls.
1. Thaw Enzymes, DNA template, Nucleotides and PicoGreen dye concentrate. Thawed enzymes are stable on ice for ~1
week. Other thawed components are stable indefinitely.
2. Prepare sufficient quantities of Enzyme, Substrate and PicoGreen Quench mixes (according to Table II). For the number of
compound plates being screened.
3. Ensure that the tip wash station reservoirs have clean water and turn on recirculating chiller so that the chilled deck position
1. Load 2 uL of EDTA controls (250 mM, Background, 100 % inhibition) and 2 uL of DMSO controls (Negative control, 0%
inhibition) in the screening plates (flat-bottomed black 384-well polypropylene, Greiner Bio-one).
2. Place Enzyme mix reservoir on the chiller position of the liquid handler deck. Make sure that chiller will maintain
temperature of Enzyme mix at 4degC. Substrate mix and PicoGreen Quench can be stored at room temp.
3. Program liquid handling robotics to dispense 18 uL of Enzyme mix into assay plates. Wash tips.
4. Aspirate and dispense 2 uL of compound from compound plates, mix and Incubate at room temperature for 10 minutes.
5. Aspirate 5 ul of Substrate mix, dispense into assay plates and mix by pipetting. Wash tips.
6. Incubate at room temperature (21 +/- 1 deg C) for 20 minutes.
7. Quench reactions by addition of 25 uL PicoGreen Quench mix and mix by pipetting (using HTS robotics or bulk reagent
dispenser such as a Multidrop or uFill). Keep plates in the dark or stacked until ready to read fluorescence.
8. Read fluorescence intensity of plates on plate reader using "Fluorescein (Ex 485 nm/ Em 535 nm, 0.1s)" setting.
On the technique in general: Quantitative high-throughput screening tests each substance at several concentrations.
For the molecule `COc1cc(Cc2cnc(N)nc2N)cc(OC)c1OC`, the Potency entry was “inactive”. The entry for `COc1ccc(CCN(C)CCCC(C#N)(c2cc(OC)c(OC)c(OC)c2)C(C)C)cc1OC` (stereo not given) is “inactive”. As to `CN=C(NC#N)NCCSCc1nc[nH]c1C`, the Potency result is “inactive”. As for `Cc1nc2c([nH]1)c(=O)n(C)c(=O)n2Cc1ccco1`, the Potency result is “inactive”.

In the case of `C[C@]12CC[C@@H]3c4ccc(O)cc4C[C@@H](CCCCCCCCCS(=O)CCCC(F)(F)C(F)(F)F)[C@H]3[C@@H]1CC[C@@H]2O` (stereo not given in full), the Potency result is “inactive”. The entry for `COCCc1ccc(OCC(O)CNC(C)C)cc1` (stereo not given) is “inactive”.

With `NC(=O)N1c2ccccc2C=Cc2ccccc21`, the Potency entry is “inactive”. In the case of `CCN1CCC[C@H]1CNC(=O)c1c(O)c(Cl)cc(Cl)c1OC`, the Potency entry is “inactive”. With `O=C(O)CCCCCCCC(=O)O`, the Potency entry is “inactive”. With `O=C(CCNNC(=O)c1ccncc1)NCc1ccccc1`, the Potency entry is “inactive”. For `C=CCc1ccccc1OCC(O)CNC(C)C` (stereo not given), the Potency entry is “inactive”. With `CO[C@@]1(NC(=O)CSCC#N)C(=O)N2C(C(=O)O)=C(CSc3nnnn3C)CS[C@@H]21`, the Potency result was “inactive”. On to `CNC1(C)C2CCC(C2)C1(C)C` (stereo not given), for which the Potency result was “inactive”.

Turning to `COC(=O)[C@H]1[C@H]2C[C@@H]3c4[nH]c5cc(OC)ccc5c4CCN3C[C@H]2C[C@@H](OC(=O)c2cc(OC)c(OC)c(OC)c2)[C@@H]1OC`, the Potency entry is “inactive”. The figure for `C[n+]1cc2c3c(ccc2c2ccc4cc5c(cc4c21)OCO5)OCO3` is 8.44 µM (active); for `CC(=O)[C@@]1(O)CC[C@H]2[C@@H]3CCC4=CC(=O)CC[C@]4(C)[C@H]3CC[C@@]21C` it is “inactive”; for `CC(C)NCC(O)c1cc(O)cc(O)c1` (stereo not given) it is “inactive”. The entry for `C[C@]12C=CC(=O)C=C1CC[C@H]1[C@@H]3C[C@@H](O)[C@](O)(C(=O)CO)[C@@]3(C)C[C@H](O)[C@@]12F` is “inactive”. As for `CCc1cccc(N(C)C(N)=Nc2cccc3ccccc23)c1`, the entry is “inactive”.

For `Brc1c(NC2=NCCN2)ccc2nccnc12`, the Potency result is “inactive”. As for `FC(F)(F)c1ccccc1-n1ccnc1`, the entry is “inactive”. Turning to `CN(C)[C@@H]1C(=O)C(C(N)=O)=C(O)[C@@]2(O)C(=O)C3=C(O)c4c(O)ccc(Cl)c4[C@@H](O)[C@H]3C[C@@H]12`, the Potency entry was “inactive”.

On to `O=C1NCN(c2ccccc2)C12CCN(CCCC(c1ccc(F)cc1)c1ccc(F)cc1)CC2`, for which the Potency entry is “inactive”. For the molecule `COc1cc(C(=O)OCCCN2CCCN(CCCOC(=O)c3cc(OC)c(OC)c(OC)c3)CC2)cc(OC)c1OC`, the Potency entry is “inactive”. The entry for `COc1ccc2c(c1OC)C(=O)O[C@@H]2[C@H]1c2c(cc3c(c2OC)OCO3)CCN1C` is “inactive”; for `Fc1ccc(C(c2ccc(F)cc2)N2CCN(C/C=C/c3ccccc3)CC2)cc1` it is “inactive”; for `C[C@]12CCC(=O)C=C1CC[C@@H]1[C@@H]2C(=O)C[C@@]2(C)[C@H]1CC[C@]2(O)C(=O)CO` it is “inactive”. As for `NC(N)=N/N=C/c1c(Cl)cccc1Cl`, the entry is “inactive”. As for `CCn1ccnc1CC1COc2ccccc2O1` (stereo not given), the Potency result is “inactive”. The entry for `C#CCN(C)CCCOc1ccc(Cl)cc1Cl` is “inactive”. As for `COCCOC(=O)C1=C(C)NC(C)=C(C(=O)OC(C)C)C1c1cccc([N+](=O)[O-])c1` (stereo not given), the Potency result is “inactive”. Turning to `c1ccc2c(c1)CCCC2C1=NCCN1` (stereo not given), the Potency entry is “inactive”. Consider `CN(C)CCOC(=O)COc1ccc(Cl)cc1`, for which the Potency entry was “inactive”. On to `CN1CCN(C2=Nc3ccccc3Oc3ccc(Cl)cc32)CC1`, for which the Potency entry is “inactive”. The entry for `COC(=O)[C@@H](N)Cc1ccc(O)c(O)c1` is “inactive”; for `CC(C)(Oc1ccc(CCNC(=O)c2ccc(Cl)cc2)cc1)C(=O)O` it is “inactive”. The entry for `Nc1ncn([C@@H]2O[C@H](CO)[C@@H](O)[C@H]2O)c(=O)n1` is “inactive”; for `CCN(Cc1ccncc1)C(=O)C(CO)c1ccccc1` (stereo not given) it is “inactive”. As for `CCC(=O)c1ccc2c(c1)N(CCCN(C)C)c1ccccc1S2`, the Potency entry was “inactive”.

Regarding `Cc1ccc(=O)n(-c2ccccc2)c1`, the Potency result was “inactive”.
